Eight molecules from PubChem BioAssay (NCI) can be followed below.

The panel holds about 83,000 compounds, 20% with a hit somewhere; the sample as a whole holds those more often.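 Assay: single dose, 48 h. Readout: percent growth (0 = no net growth; negative = cell death). Active: <10.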 A number with no mark means an inactive call. Active and inactive are the calls of the source.

Common to all, as to test: NCI-60 one-dose screen, 48 h (100 = growth as untreated, 0 = no growth, -100 = all killed)
One test relates to HT29 colon. As to conditions: 10 µM unless noted.
For another test, the system named is SNB-75 CNS. Particulars: 10 µM unless noted.
The test system of a further test is SNB-19 CNS. Particulars: 10 µM unless noted.
In the next test the test system is U251 CNS. Particulars: 10 µM unless noted.
The test system of another test is PC-3 prostate. Particulars: 10 µM unless noted.
The subject of a further test is SK-MEL-5 melanoma. Particulars: 10 µM unless noted.
A further test relates to UACC-62 melanoma. Particulars: 10 µM unless noted.
The next test deals with LOX IMVI melanoma. Particulars: 10 µM unless noted.
For the next test, the system named is SK-MEL-28 melanoma. As to conditions: 10 µM.
The subject of a further test is SK-MEL-2 melanoma. As to conditions: 10 µM unless noted.
For another test, the system named is SN12C renal. Particulars: 10 µM unless noted.
The subject of the next test is UO-31 renal. Particulars: 10 µM unless noted.
For another test, the system named is ACHN renal. As to conditions: 10 µM unless noted.
In the next test the test system is CAKI-1 renal. As to conditions: 10 µM unless noted.
Another test has as its system A498 renal. Particulars: 10 µM unless noted.
The subject of another test is CCRF-CEM leukemia. Particulars: 10 µM unless noted.
For the next test, the system named is MOLT-4 leukemia. As to conditions: 10 µM unless noted.
The subject of another test is SR leukemia. Particulars: 10 µM unless noted.
For a further test, the system named is TK-10 renal. Particulars: 10 µM unless noted.
A further test deals with EKVX NSCLC. As to conditions: 10 µM unless noted.

With `O=C(NC1CCN(Cc2ccccc2)CC1)c1cc2nc(-c3ccc(Cl)s3)cc(C(F)(F)F)n2n1`, the growth was -84.3% (active) in the test on HT29 colon; 35.6% with SNB-75 CNS; 101% with SNB-19 CNS; -86.9% (active) in the test on U251 CNS; 72.2% in the test with PC-3 prostate; 89.1% in the test with SK-MEL-5 melanoma. For the same molecule, the growth is 97.3% with UACC-62 melanoma; 45.2% in the test with LOX IMVI melanoma; -97.4% (active) in the test on SK-MEL-28 melanoma; -62.8% (active) in the test with SK-MEL-2 melanoma; 91.3% in the test with SN12C renal; 96.1% with UO-31 renal. In addition, the growth with ACHN renal was 96.4%; with CAKI-1 renal, 102%; in the test with A498 renal, 98.6%; in the test with CCRF-CEM leukemia, -21.7% (active); in the test on MOLT-4 leukemia, -34.3% (active); in the test on SR leukemia, -8.99% (active).
Consider `COc1ccc(C(=O)C2CC2c2ccc(Cl)cc2)cc1` (stereo unspecified), for which the growth with HT29 colon was 104%; in the test on SNB-75 CNS it was 75.6%; in the test with SNB-19 CNS, 117%; in the test on U251 CNS it was 82.4%; with PC-3 prostate it was 72.5%; in the test with SK-MEL-5 melanoma, 96.7%. The growth was 84.9% in the test with UACC-62 melanoma; 91.1% in the test with LOX IMVI melanoma; 107% in the test on SK-MEL-28 melanoma; 89% in the test on SK-MEL-2 melanoma; 85% with SN12C renal; 64.4% with UO-31 renal. In addition, the growth was 103% in the test on TK-10 renal; 78.6% in the test with ACHN renal; 87.9% in the test on CAKI-1 renal; 9.89% (active) in the test on CCRF-CEM leukemia; 41.2% with MOLT-4 leukemia; 77.8% in the test on SR leukemia.
Regarding `COc1ccc(/C=C2/SC(=O)N(CC(=O)N3CCN(c4cc5c(cc4F)c(=O)c(C(=O)O)cn5C4CC4)CC3)C2=O)cc1`, the growth with HT29 colon was 99.2%; in the test on SNB-75 CNS it was 86.4%; in the test with SNB-19 CNS it was 101%; with U251 CNS, 101%; with PC-3 prostate, 104%; in the test with SK-MEL-5 melanoma it was 101%. Moreover, the growth in the test with UACC-62 melanoma is 97.3%; with LOX IMVI melanoma, 93.9%; in the test with SK-MEL-28 melanoma it was 107%; in the test on SK-MEL-2 melanoma, 108%; in the test on SN12C renal, 96.5%; with UO-31 renal it was 81.8%. Moreover, the growth with ACHN renal is 102%; with CAKI-1 renal, 92.4%; in the test with A498 renal it was 113%; in the test on CCRF-CEM leukemia, 107%; in the test with MOLT-4 leukemia, 108%; in the test with SR leukemia it was 94.4%.
`CCOC(=O)c1c(Cl)c2c(n1Cc1ccccc1)-c1oncc1CCC2`: the growth in the test with HT29 colon was 25.8%; with SNB-75 CNS, 69.1%; in the test with SNB-19 CNS it was 83.2%; in the test with U251 CNS, 64.5%; with PC-3 prostate, 65.6%; in the test with SK-MEL-5 melanoma, 53.1%. For the same molecule, the growth is 49.2% in the test on UACC-62 melanoma; 66.7% with LOX IMVI melanoma; 44.7% in the test with SK-MEL-28 melanoma; 52.7% in the test on SK-MEL-2 melanoma; 63.9% in the test on SN12C renal; 72.4% in the test with UO-31 renal. For the same molecule, the growth in the test with TK-10 renal is 98.9%; in the test on ACHN renal it was 65.8%; with CAKI-1 renal it was 59.5%; in the test on A498 renal, 56.9%; in the test on CCRF-CEM leukemia, 59.7%; with MOLT-4 leukemia, 52.6%. In the test on SR leukemia, the growth was 0.79% (active).
With `COc1cc(/C=C/C(=O)c2ccc(Nc3nc(NCCO)nc(N4CCOCC4)n3)cc2)cc(OC)c1OC`, the growth in the test with HT29 colon is 5.79% (active); with SNB-75 CNS, 10.4%; with SNB-19 CNS, 30.5%; with U251 CNS it was 14.6%; with PC-3 prostate it was 31%; in the test with SK-MEL-5 melanoma, 10.5%. Further, the growth in the test on UACC-62 melanoma is -31.7% (active); with SK-MEL-28 melanoma it was 48.4%; in the test on SK-MEL-2 melanoma, 50.6%; in the test on EKVX NSCLC, 21.7%; in the test with SN12C renal, 16.3%; in the test on UO-31 renal it was 25.4%. The growth was 35.3% in the test with TK-10 renal; 23.3% with ACHN renal; 23.6% in the test on CAKI-1 renal; 2.25% (active) in the test on A498 renal; 3.64% (active) with CCRF-CEM leukemia; 0.216% (active) in the test on MOLT-4 leukemia. Moreover, the growth with SR leukemia was 17.4%.
For `O=C(N/N=C/c1ccccc1Cl)C(=O)Nc1cccc(C(F)(F)F)c1`, the growth in the test with HT29 colon is 97.4%; in the test with SNB-75 CNS it was 116%; in the test with SNB-19 CNS, 94.1%; with U251 CNS it was 96.9%; in the test with PC-3 prostate it was 106%; in the test on SK-MEL-5 melanoma, 96.6%. The growth was 91.2% in the test with UACC-62 melanoma; 113% in the test with SK-MEL-28 melanoma; 113% in the test on SK-MEL-2 melanoma; 92.7% with SN12C renal; 90.8% in the test on UO-31 renal; 83.7% in the test on TK-10 renal. Besides, the growth in the test with ACHN renal was 76%; with CAKI-1 renal, 97.6%; with A498 renal, 89.3%; in the test on CCRF-CEM leukemia, 100%; in the test on MOLT-4 leukemia, 92.1%; with SR leukemia it was 65.1%.
Take `COc1ccc(C2C3=C(COC3=O)N(CCO)c3cc4c(cc32)CCC4)cc1` (stereo unspecified): the growth was 15.4% with HT29 colon; 42.4% in the test on SNB-75 CNS; 62.2% in the test on SNB-19 CNS; 42% in the test with U251 CNS; 54.6% in the test with PC-3 prostate; 35.7% in the test on SK-MEL-5 melanoma. The growth in the test on UACC-62 melanoma is 48.3%; in the test on LOX IMVI melanoma, 51%; in the test with SK-MEL-2 melanoma, 77.9%; in the test with EKVX NSCLC, 66.7%; in the test on SN12C renal, 95.1%; in the test on UO-31 renal it was 75.7%. Moreover, the growth is 77.9% in the test on TK-10 renal; 67.7% with ACHN renal; 48% with CAKI-1 renal; 73.2% with A498 renal; 64.3% with CCRF-CEM leukemia; 45.4% with MOLT-4 leukemia. In the test with SR leukemia, the growth was 35.8%.
`CN1CCN(Cc2ccc(C(=O)Nc3cncc(C#Cc4cnc(N)c5ccccc45)c3)cc2C(F)(F)F)CC1`: the growth with HT29 colon was -53.2% (active); in the test with SNB-75 CNS, -96.4% (active); in the test on SNB-19 CNS it was -47.5% (active); in the test on U251 CNS it was -70.5% (active); in the test on PC-3 prostate, -18.8% (active); in the test with SK-MEL-5 melanoma, -94.6% (active). The growth was 42.7% with UACC-62 melanoma; -85.5% (active) in the test with SK-MEL-28 melanoma; -53.9% (active) in the test with SK-MEL-2 melanoma; -8.85% (active) with EKVX NSCLC; -81.7% (active) in the test on SN12C renal; -70.1% (active) in the test with TK-10 renal. For the same molecule, the growth was -76.1% (active) in the test on ACHN renal; -91.4% (active) with CAKI-1 renal; -62.9% (active) in the test with A498 renal; 0.702% (active) in the test on CCRF-CEM leukemia; -30% (active) with MOLT-4 leukemia.
